Reference: PubChem BioAssay AID1159580 (chemical genetic matrix, 2015)
Out of some 5,500 compounds screened, about 2,000 (36%) were called active. About 18% were inconclusive and are not listed. Cut-off read from the data, not from the text of the source: active = normalized growth mostly below about 0.91 (no sharp cut-off); inconclusive = no clear call, values can overlap the other calls; inactive = mostly above about 0.92. The list shows a part of the results.

Assay: chemical genetic growth profiling, strain panel (AID 1159580);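 note: tested at 20 µM; growth read once vehicle control cultures reached saturation at 30 °C; 1 = growth at the plate median or of vehicle wells; lower values mean less growth of the strain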
Conditions: S. cerevisiae deletion strains, growth OD

Measured: normalized growth

CCC(C)C(=O)O[C@@H]1C[C@@]2(C)[C@H](c3ccoc3)OC(=O)CC23OC2(C)OC34[C@H](OC(=O)C(C)C)[C@@]3(O)[C@@H](OC(=O)C5(C)OC5C)[C@@]5(C)C[C@]3(O)[C@@](C)([C@H]5CC(=O)OC)C14O2 (some centres not stated)
inactive: locus YJR066W, strain TOR1, active compounds read low 0.979 | locus YJR075W, strain HOC1, active compounds read low 1.02 | locus YKL009W, strain mrt4, active compounds read low 0.972 | locus YKL068W, active compounds read low 1 | locus YKL085W, strain MDH1 (second series), active compounds read low 1 | locus YKL085W, strain MDH1, active compounds read low 1 | locus YKL160W, strain elf1, active compounds read low 0.966 | locus YKL190W, strain CNB1, active compounds read low 0.999 | locus YKR001C, strain vps1, active compounds read low 0.996 | locus YKR026C, strain gcn3, active compounds read low 1 | locus YKR091W, strain srl3, active compounds read low 0.996 | locus YLL001W, strain dnm1, active compounds read low 1 | locus YLL026W, active compounds read low 1 | locus YLL041C, strain sdh2, active compounds read low 0.988 | locus YLR027C, strain aat2, active compounds read low 1.01 | locus YLR039C, strain RIC1, active compounds read low 0.774 | locus YLR058C, strain SHM2, active compounds read low 1.01 | locus YLR102C, strain apc9, active compounds read low 1.01 | locus YLR113W, strain HOG1, active compounds read low 1.01 | locus YLR221C, strain rsa3, active compounds read low 0.994 | locus YLR258W, strain gsy2, active compounds read low 0.983 | locus YLR268W, strain sec22, active compounds read low 0.958 | locus YLR320W, strain mms22, active compounds read low 0.999 | locus YLR342W, strain FKS1, active compounds read low 1.01 | locus YLR357W, strain rsc2, active compounds read low 1.03 | locus YLR370C, strain arc18, active compounds read low 0.996 | locus YLR371W, strain rom2, active compounds read low 1.01 | locus YLR384C, strain iki3, active compounds read low 1.01 | locus YLR418C, strain cdc73, active compounds read low 1.04 | locus YML016C, strain PPZ1, active compounds read low 1.01 | locus YML032C, strain rad52, active compounds read low 0.98 | locus YML120C, strain ndi1, active compounds read low 1.01 | locus YML124C, strain tub3, active compounds read low 0.998 | locus YMR058W, strain fet3, active compounds read low 1.01 | locus YMR078C, strain ctf18, active compounds read low 0.999 | locus YMR125W, strain sto1, active compounds read low 1.01 | locus YMR129W, active compounds read low 0.99 | locus YMR205C, strain PFK2, active compounds read low 0.975 | locus YMR223W, strain ubp8, active compounds read low 1.01 | locus YMR231W, strain pep5, active compounds read low 0.992 | locus YMR307W, strain GAS1, active compounds read low 1.01 | locus YNL067W, strain RPL9B, active compounds read low 1.05 | locus YNL071W, strain lat1, active compounds read low 1.02 | locus YNL128W, strain TEP1, active compounds read low 0.99 | locus YNL153C, strain GIM3, active compounds read low 1.07 | locus YNL183C, strain NPR1, active compounds read low 0.988 | locus YNL209W, strain ssb2, active compounds read low 1.02 | locus YNL233W, strain BNI4, active compounds read low 1.04 | locus YNL248C, strain rpa49, active compounds read low 1.03 | locus YNL250W, strain rad50, active compounds read low 1.05 | locus YNL271C, strain bni1, active compounds read low 1.01 | locus YNL298W, strain CLA4, active compounds read low 1.02 | locus YNL307C, strain MCK1, active compounds read low 1.01 | locus YNL322C, strain KRE1 (second series), active compounds read low 1 | locus YNL322C, strain KRE1, active compounds read low 1 | locus YNR049C, strain mso1, active compounds read low 1.01 | locus YNR052C, strain pop2, active compounds read low 1.03 | locus YOL012C, strain htz1 0.642 | locus YOL147C, strain pex11, active compounds read low 0.999 | locus YOR001W, strain rrp6, active compounds read low 1 | locus YOR061W, strain CKA2, active compounds read low 0.987 | locus YOR069W, strain VPS5, active compounds read low 1 | locus YOR070C, strain gyp1, active compounds read low 1.02 | locus YOR080W, strain dia2, active compounds read low 1.01 | locus YOR083W, strain WHI5, active compounds read low 1.01 | locus YOR106W, strain vam3, active compounds read low 0.998 | locus YOR136W, strain idh2, active compounds read low 1.01 | locus YOR144C, strain elg1, active compounds read low 0.998 | locus YOR184W, strain ser1, active compounds read low 0.971 | locus YOR231W, strain MKK1, active compounds read low 0.991 | locus YOR265W, strain rbl2, active compounds read low 0.984 | locus YOR290C, strain snf2, active compounds read low 1 | locus YOR316C, strain cot1, active compounds read low 0.999 | locus YPL051W, strain arl3, active compounds read low 0.983 | locus YPL055C, strain LGE1, active compounds read low 0.979 | locus YPL078C, strain atp4, active compounds read low 0.992 | locus YPL106C, strain sse1, active compounds read low 1.06 | locus YPL240C, strain hsp82, active compounds read low 1 | locus YPL241C, strain CIN2, active compounds read low 0.983 | locus YPL256C, strain CLN2, active compounds read low 1.04 | locus YPR119W, strain clb2, active compounds read low 1.01 | locus YPR141C, strain kar3, active compounds read low 1.01 | locus YPR163C, strain tif3, active compounds read low 1.01 | locus YPR167C, strain met16, active compounds read low 1.01 | strain wtn01, active compounds read low 0.982
active: locus YLR262C, strain YPT6 (second series), active compounds read low 0.647 | locus YOR270C, strain vph1, active compounds read low 0.777
